Among the data in PubChem BioAssay (NCI) are growth values, retold here.

Common to all, as to test: NCI-60 one-dose screen, 48 h (100 = growth as untreated, 0 = no growth, -100 = all killed)
What all share (settings): 10 µM unless noted

Test [1] relates to HCT-15 colon.
For test [2], the system named is HT29 colon.
Test [3] concerns SNB-75 CNS.
The test system of test [4] is SNB-19 CNS.
For test [5], the system named is PC-3 prostate.
Test [6] relates to SK-MEL-5 melanoma.
The test system of test [7] is UACC-62 melanoma.
Test [8] has as its system LOX IMVI melanoma.
For test [9], the system named is SK-MEL-28 melanoma.
The subject of test [10] is SK-MEL-2 melanoma.
For test [11], the system named is EKVX NSCLC.
Test [12] has as its system SN12C renal.
For test [13], the system named is UO-31 renal.
The test system of test [14] is TK-10 renal.
Test [15] relates to ACHN renal.
Test [16] has as its system CAKI-1 renal.
Test [17] concerns A498 renal.
Test [18] deals with CCRF-CEM leukemia.
Test [19] relates to MOLT-4 leukemia.
Test [20] relates to U251 CNS.

Each structure is given as a SMILES string. The panel holds about 83,000 compounds, 20% with a hit somewhere; the sample as a whole holds those more often.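 Assay: single dose, 48 h. Readout: percent growth (0 = no net growth; negative = cell death). Active: <10.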 Activity calls are given as the source filed them.

For `COc1ccc(CN2CCc3c(Cl)nc(N)nc3C2=O)c(OC)c1`, the growth is -36.7% [100 µM] (active) in test [1]; -4.88% [100 µM] (active) in test [2]; 4.5% [100 µM] (active) in [3]; 33.9% [100 µM] (inactive) in [4]; 12% [100 µM] (inactive) in test [5]; -55.7% [100 µM] (active) in [6]. Besides, the growth in test [7] was -24.5% [100 µM] (active); in test [8] it was -29.7% [100 µM] (active); in [9], -56.1% [100 µM] (active); in [10], -30.2% [100 µM] (active); in test [11], 5.84% [100 µM] (active); in test [12], 17.2% [100 µM] (inactive). Also, the growth in [13] is 27.9% [100 µM] (inactive); in test [14], 22.2% [100 µM] (inactive); in test [15], 32.3% [100 µM] (inactive); in [16], 23.4% [100 µM] (inactive); in test [17], 35.7% [100 µM] (inactive); in test [18] it was 3.61% [100 µM] (active). For the same molecule, the growth in test [19] was 13% [100 µM] (inactive).
For the molecule `CCCCCCCCCCCCCCCC(=O)O[C@@H]1[C@@H](O)[C@@H](O)C([C@H](NC(=O)[C@@H]2C[C@@H](CCC)CN2C)[C@H](C)Cl)O[C@@H]1SC` (some centres undefined), the growth is 99.9% (inactive) in [1]; 111% (inactive) in [2]; 96.2% (inactive) in test [3]; 101% (inactive) in test [4]; 97.6% (inactive) in test [5]; 99.9% (inactive) in [6]. Further, the growth was 104% (inactive) in test [7]; 105% (inactive) in test [8]; 112% (inactive) in test [9]; 112% (inactive) in [10]; 100% (inactive) in [11]; 104% (inactive) in test [12]. Further, the growth in [13] is 77.2% (inactive); in [14] it was 115% (inactive); in test [15], 95.4% (inactive); in test [16], 96% (inactive); in test [17], 101% (inactive); in test [19], 103% (inactive).
With `O=C(NCc1cccnc1)/C(=C\c1ccc(Br)cc1)S(=O)(=O)c1ccccc1`, the growth was -33.2% (active) in test [1]; -72.2% (active) in [2]; 9.38% (active) in test [3]; -2.37% (active) in test [4]; -0.986% (active) in test [5]; -17.9% (active) in test [6]. Also, the growth is -31.3% (active) in test [7]; -89.5% (active) in test [8]; -39.3% (active) in test [9]; -44% (active) in test [10]; 11.1% (inactive) in test [11]; -30.2% (active) in [12]. Moreover, the growth in test [13] was 10.7% (inactive); in test [14], -59.4% (active); in test [15], -15.3% (active); in test [16] it was -2.88% (active); in test [19], 64.1% (inactive).
`O=c1c(/C=C/c2ccco2)nnc2sc(Nc3ccc(Cl)cc3)nn12`: the growth is 108% (inactive) in test [1]; 93.5% (inactive) in test [2]; 79.9% (inactive) in test [3]; 94.2% (inactive) in test [4]; 108% (inactive) in test [20]; 93.5% (inactive) in test [6]. For the same molecule, the growth is 92.4% (inactive) in test [7]; 97.6% (inactive) in test [8]; 108% (inactive) in test [9]; 95.6% (inactive) in test [10]; 107% (inactive) in test [12]; 79% (inactive) in [13]. Also, the growth in [14] is 146% (inactive); in test [15], 98.2% (inactive); in test [16], 98.5% (inactive); in test [17], 108% (inactive); in test [18] it was 98% (inactive); in [19], 95.7% (inactive).
For the molecule `COc1cc2c(cc1OCCCOC1=C=C=C(c3ccc4c(c3)c3cc(-c5ccc(OCCCOc6cc7c(cc6OC)C(=O)N6CCC[C@H]6C=N7)cc5)ccc3n4S(=O)(=O)c3ccc(C)cc3)C=C1)N=C[C@@H]1CCCN1C2=O`, the growth in test [1] is 69.4% (inactive); in test [2] it was 37.7% (inactive); in [3], 4.32% (active); in [4], 61.6% (inactive); in test [5], 42.7% (inactive); in test [6], 39% (inactive). Also, the growth in test [7] was -14.1% (active); in [8], -14.5% (active); in [9] it was 64.8% (inactive); in [10], -20.6% (active); in test [11] it was 94.5% (inactive); in test [12] it was -17.2% (active). Further, the growth in test [13] was 39.1% (inactive); in test [14] it was 221% (inactive); in test [15] it was 7.74% (active); in test [16], -19.8% (active); in [17] it was 76.9% (inactive); in [18] it was 40.3% (inactive). Moreover, the growth in [19] was -11.6% (active).
In the case of `CC(C)=CCc1cc(O)c(O)c2oc3cc(O)cc(O)c3c(=O)c12`, the growth in [1] is 22.3% (inactive); in [2] it was 91.7% (inactive); in [3] it was 60.2% (inactive); in test [4], 52.6% (inactive); in [5], 68.8% (inactive); in test [6], 56.1% (inactive). Besides, the growth in test [7] is 54% (inactive); in test [8], 32.6% (inactive); in test [9], 84.4% (inactive); in test [10] it was 97.3% (inactive); in test [11], 78.2% (inactive); in test [12], 58.4% (inactive). The growth is 45.9% (inactive) in test [13]; 46.7% (inactive) in [14]; 41.5% (inactive) in [15]; 36.7% (inactive) in [16]; 101% (inactive) in test [17]; 29.5% (inactive) in test [18]. Further, in [19], the growth was 31.9% (inactive).
Take `CCN1CCN(C(=O)[C@]23CC[C@@H](C)[C@H](C)[C@@H]2C2=CC[C@@H]4[C@@]5(C)CCC(=O)C(C)(C)[C@@H]5CC[C@@]4(C)[C@]2(C)CC3)CC1`: the growth in test [1] was 8.58% (active); in test [2], -12% (active); in test [3], -3.49% (active); in test [4], 20.9% (inactive); in test [5], 4.66% (active); in [6], -84.1% (active). In addition, the growth is -46.1% (active) in [7]; -85.2% (active) in test [8]; -64.7% (active) in [9]; 12.3% (inactive) in test [10]; 28.4% (inactive) in test [11]; 7.97% (active) in [12]. In addition, the growth is -9.67% (active) in test [13]; 18.7% (inactive) in test [14]; 9.64% (active) in [15]; 23.8% (inactive) in [16]; -17.8% (active) in test [17]; -8.01% (active) in [18]. Further, the growth in test [19] was -15.9% (active).
